In PubChem BioAssay (Tox21):
Several values for one entry are separate records, joined by “and”; a condition that tells them apart may be missing. Identical values can stand only once. Inconclusive results are not listed. A call without a number means that no potency is given here. More than one record can exist for a structure, and the calls need not agree. Activity calls are given as the source filed them. Unless noted, the call rests on the fitted dose curve; in most records, active means well fitted curve in the direction sought with a large enough effect in the repeat runs; inconclusive means weak or mixed curves; inactive means no such curve, though single readings can be large; an effect the other way counts as inactive or inconclusive.

Key:
[1] = qHTS assay to identify small molecule agonists of the hypoxia (HIF-1) signaling pathway - cell viability counter screen (AID 1224844; calls by dose curve; further: nearly all actives have a fitted effect of over 50% in size)
Summary of the method: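 HRE-bla ME-180 cells in medium with 0.5% dialyzed FBS were preincubated 5 hrs at 37C, exposed to compounds for 17 hrs, then viability was read as CellTiter-Glo luminescence after 30 min at room temperature, in the reporter wells.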

[2] = qHTS assay to identify small molecule agonists of H2AX (AID 1224845; active means well fitted activation curve with a large enough effect in the signal ratio in the repeat runs, not every such curve was filed as active; the % refers to the signal ratio)
Summary of the method: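 Phospho-H2AX Ser139 measured by HTRF (ex 320 nm; em 665 and 620 nm) after 24 hr antibody incubation. Compounds, 15 concentrations, 0.76% DMSO, were applied to CHO-K1 cells for 3hr at 37C before lysis.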

[3] = qHTS assay to identify small molecule agonists of H2AX - cell viability counter screen (AID 1224847; calls by dose curve; further: top concentration of the series differs between compounds; nearly all actives have a fitted effect of over 30% in size)
Summary of the method: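 Quantitative HTS viability measurement: CHO-K1 wild-type cells in serum (10% FBS) medium, short 3 hr drug exposure at 37C with 0.76% DMSO, CellTiter-Glo luminescent detection.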

[4] = qHTS assay to identify small molecule antagonists of the estrogen related receptor (ERR) signaling pathway from Tox21 library (AID 1224848); further: nearly all actives have a fitted effect of over 50% in size
Summary of the method: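 Reading was by luminescence 30 min after ONE-Glo addition. Before that, ERR cells at 2,000 per well had rested 6 h at 37 C/5% CO2 and then received pin-tooled compounds in DMSO for 18 h at 37 C.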

[5] = qHTS assay to identify small molecule agonists of the estrogen related receptor (ERR) signaling pathway from Tox21 library (AID 1224849; calls by dose curve; further: nearly all actives have a fitted effect of over 15% in size); settings: ERR reporter cell line, ONE-Glo luciferase, 18 h
Summary of the method: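 ERR reporter cell line (NTP) seeded, rested 6 h at 37 C/5% CO2, then pinned with Tox21 compounds in DMSO. After 18 h at 37 C, ONE-Glo luciferase luminescence was read following 30 min at room temperature.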

[6] = qHTS RealTime-Glo MT Cell Viability Assay in HepG2 cells - 24 hour (AID 1224867); further: nearly all actives have a fitted effect of over 50% in size
Summary of the method: (§1)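 Tox21 10K library screened in qHTS format on HepG2 cells carrying RealTime-Glo reagents. Compounds were added after a 5 h preincubation, and the luminescent signal from continuous culture was measured repeatedly during 40 h treatment.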

[7] = qHTS RealTime-Glo MT Cell Viability Assay in HEK293 cells - 32 hour (AID 1224868); further: nearly all actives have a fitted effect of over 50% in size; further: potency means the concentration at half of the fitted maximal effect
Summary of the method: (§2)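 Luminescence generated by NanoLuc from substrate produced by living HEK293 cells served as the viability signal. Each value reflects the reading at its stated time point during continuous 40 h compound exposure at 37 C.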

[8] = A CellTox Green Cytotoxicity Assay to monitor cytotoxicity in HEK293 cells - 0 hour (AID 1224869); further: nearly all actives have a fitted effect of over 50% in size
Summary of the method: (§3)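 HEK293 cells premixed with CellTox Green dye were seeded at 600 cells/well and left 5 h at 37 C/5% CO2 before pin transfer of 23 nL compound in DMSO. Fluorescence from dye bound to dead-cell DNA was read during 40 h treatment.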

[9] = qHTS RealTime-Glo MT Cell Viability Assay in HepG2 cells - 40 hour (AID 1224870); further: nearly all actives have a fitted effect of over 50% in size; further: potency means the concentration at half of the fitted maximal effect
Summary of the method: (§4)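 Real-time viability: cells seeded at 600 per well together with NanoLuc and cell-permeant prosubstrate, compounds added after 5 h incubation. Luminescence tracked at 0, 8, 16, 24, 32 and 40 h of exposure.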

[10] = A CellTox Green Cytotoxicity Assay to monitor cytotoxicity in HEK293 cells - 40 hour (AID 1224871); further: nearly all actives have a fitted effect of over 45% in size; further: potency means the concentration at half of the fitted maximal effect
Summary of the method: as §3

[11] = qHTS RealTime-Glo MT Cell Viability Assay in HEK293 cells - 16 hour (AID 1224872)
Summary of the method: as §2

[12] = qHTS RealTime-Glo MT Cell Viability Assay in HepG2 cells - 8 hour (AID 1224873); further: nearly all actives have a fitted effect of over 55% in size
Summary of the method: as §4

[13] = A CellTox Green Cytotoxicity Assay to monitor cytotoxicity in HEK293 cells - 24 hour (AID 1224875); further: nearly all actives have a fitted effect of over 45% in size
Summary of the method: as §3

[14] = A CellTox Green Cytotoxicity Assay to monitor cytotoxicity in HepG2 cells - 16 hour (AID 1224876); further: nearly all actives have a fitted effect of over 45% in size
Summary of the method: (§5)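 HepG2 cells were seeded together with the CellTox Green dye at 600 cells/well, left 5 h at 37 C/5% CO2, then given compounds in DMSO. Fluorescence from dye bound to dead-cell DNA was read repeatedly over 40 h of treatment at 37 C.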

[15] = qHTS RealTime-Glo MT Cell Viability Assay in HepG2 cells - 32 hour (AID 1224877); further: nearly all actives have a fitted effect of over 55% in size
Summary of the method: as §1

[16] = A CellTox Green Cytotoxicity Assay to monitor cytotoxicity in HepG2 cells - 24 hour (AID 1224878); further: nearly all actives have a fitted effect of over 45% in size
Summary of the method: as §5

[17] = A CellTox Green Cytotoxicity Assay to monitor cytotoxicity in HepG2 cells - 40 hour (AID 1224879); further: nearly all actives have a fitted effect of over 40% in size; further: potency means the concentration at half of the fitted maximal effect
Summary of the method: as §5

[18] = qHTS RealTime-Glo MT Cell Viability Assay in HEK293 cells - 0 hour (AID 1224880)
Summary of the method: (§6)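 HEK293 cells mixed with RealTime-Glo reagents (NanoLuc plus cell-permeant prosubstrate) at 600 cells/well, preincubated 5 h at 37 C/5% CO2, then given 23 nL compound in DMSO. Nonlytic luminescence from viable cells was read at 0, 8, 16, 24, 32 and 40 h.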

[19] = qHTS assay to identify small molecule agonists of the hypoxia (HIF-1) signaling pathway (AID 1224846; active means well fitted activation curve with a large enough effect in the signal ratio in the repeat runs, not every such curve was filed as active; the % refers to the signal ratio)
Summary of the method: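 HRE-bla ME-180 cells (beta-lactamase reporter under hypoxia response element) were plated at 2,000 cells/well in medium with 0.5% dialyzed FBS, rested 5 hrs, then given compounds in DMSO for 17 hrs at 37C, 5% CO2. Reporter induction was read with CCF4-AM FRET substrate.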

[20] = qHTS RealTime-Glo MT Cell Viability Assay in HEK293 cells - 40 hour (AID 1224874); settings: RealTime-Glo luminescence; max response: stronger effect = lower value; further: nearly all actives have a fitted effect of over 50% in size; further: potency means the concentration at half of the fitted maximal effect
Summary of the method: as §6

## Cc1ccc(S(=O)(=O)NC(=O)NN2CCCCCC2)cc1
[1]
  Potency: inactive
[2]
  outcome: inactive
[3]
  outcome: inactive
[4]
  Potency: inactive
[5]; at 42.5 µM (top of the series)
  activity change, positive = activation: -3.23% (inactive)
[5]; at 92.4 µM (top of the series)
  activity change, positive = activation: -0.537% (inactive) and -0.346% (inactive)
[6]
  Potency: inactive
[7]
  Potency: inactive
[8]
  outcome: inactive
[9]
  Potency: inactive
[10]
  Potency: inactive
[11]
  Potency: inactive
[12]
  outcome: inactive
[13]
  Potency: inactive
[14]
  Potency: inactive
[15]
  Potency: inactive
[16]
  Potency: inactive
[17]
  Potency: inactive
[18]
  Potency: inactive

## COc1c2occc2cc2ccc(=O)oc12
[1]
  Potency: inactive
[2]
  outcome: inactive
[3]
  outcome: inactive
[6]
  Potency: inactive
[7]
  Potency: inactive and 21.9 µM (active)
[8]
  outcome: inactive
[9]
  Potency: inactive
[10]
  Potency: inactive
[11]
  Potency: inactive
[12]
  outcome: inactive
[13]
  Potency: inactive
[14]
  Potency: inactive
[15]
  Potency: inactive
[16]
  Potency: inactive
[17]
  Potency: inactive
[18]
  Potency: inactive

## N=C(N)c1ccc(OCCCCCOc2ccc(C(=N)N)cc2)cc1
[1]
  Potency: inactive
[2]
  outcome: inactive
[19]
  outcome: inactive
[3]
  outcome: inactive
[6]
  Potency: inactive
[7]
  Potency: 12.2 µM (active) and 16.6 µM (active)
[8]
  outcome: inactive
[9]
  Potency: 54.7 µM (active) and inactive
[10]
  Potency: 48.8 µM (active) and 46.8 µM (active) and inactive
[12]
  outcome: inactive
[20]
  Potency: 9.73 µM (active) and 16.6 µM (active) and 21.3 µM (active)
[13]
  Potency: inactive
[14]
  Potency: inactive
[15]
  Potency: inactive
[16]
  Potency: inactive
[17]
  Potency: 48.8 µM (active) and inactive
[18]
  Potency: inactive

## CC(O)CN(CCN(CC(C)O)CC(C)O)CC(C)O (configuration not stated)
[1]
  Potency: inactive
[2]
  outcome: inactive
[3]
  outcome: inactive
[6]
  Potency: inactive
[7]
  Potency: inactive
[8]
  outcome: inactive
[9]
  Potency: inactive
[10]
  Potency: inactive
[11]
  Potency: inactive
[12]
  outcome: inactive
[13]
  Potency: inactive
[14]
  Potency: inactive
[15]
  Potency: inactive
[17]
  Potency: inactive
[18]
  Potency: inactive

## Cc1ccccc1C(OCCN(C)C)c1ccccc1 (configuration not stated)
[1]
  Potency: inactive
[2]
  outcome: inactive
[3]
  outcome: inactive
[4]
  Potency: inactive
[5]; at 42.5 µM (top of the series)
  activity change, positive = activation: 0.836% (inactive)
[5]; at 92.4 µM (top of the series)
  activity change, positive = activation: 0.151% (inactive) and 0.194% (inactive)
[6]
  Potency: inactive
[7]
  Potency: inactive
[8]
  outcome: inactive
[9]
  Potency: inactive
[10]
  Potency: inactive
[11]
  Potency: inactive
[12]
  outcome: inactive
[20]
  max response: -3.03% (inactive) and -20.7% (inactive) and -19.7% (inactive)
[13]
  Potency: inactive
[14]
  Potency: inactive
[15]
  Potency: inactive
[16]
  Potency: inactive
[17]
  Potency: inactive
[18]
  Potency: inactive

## Cc1cn([C@H]2C[C@H](N=[N+]=[N-])[C@@H](CO)O2)c(=O)[nH]c1=O
[1]
  Potency: inactive
[2]
  outcome: inactive
[3]
  outcome: inactive
[4]
  Potency: inactive
[5]; at 42.5 µM (top of the series)
  activity change, positive = activation: 1.9% (inactive)
[5]; at 92.4 µM (top of the series)
  activity change, positive = activation: 1.55% (inactive) and -3.89% (inactive)
[6]
  Potency: inactive
[7]
  Potency: inactive
[8]
  outcome: inactive
[9]
  Potency: inactive
[10]
  Potency: inactive
[11]
  Potency: inactive
[12]
  outcome: inactive
[20]
  max response: -0.145% (inactive) and 3.87% (inactive) and 7.29% (inactive)
[13]
  Potency: inactive
[14]
  Potency: inactive
[15]
  Potency: inactive
[16]
  Potency: inactive
[17]
  Potency: inactive
[18]
  Potency: inactive

## CC(=O)Nc1nnc(S(N)(=O)=O)s1
[1]
  Potency: inactive
[2]
  outcome: inactive
[19]
  outcome: inactive
[3]
  outcome: inactive
[6]
  Potency: inactive
[7]
  Potency: inactive
[8]
  outcome: inactive
[9]
  Potency: inactive
[10]
  Potency: inactive
[11]
  Potency: inactive
[12]
  outcome: inactive
[13]
  Potency: inactive
[14]
  Potency: inactive
[15]
  Potency: inactive
[17]
  Potency: inactive
[18]
  Potency: inactive

## O=S(=O)(O)NC1CCCCC1
[1]
  Potency: inactive
[2]
  outcome: inactive
[19]
  outcome: inactive
[3]
  outcome: inactive
[6]
  Potency: inactive
[7]
  Potency: inactive
[8]
  outcome: inactive
[9]
  Potency: inactive
[10]
  Potency: inactive
[11]
  Potency: inactive
[12]
  outcome: inactive
[13]
  Potency: inactive
[14]
  Potency: inactive
[15]
  Potency: inactive
[17]
  Potency: inactive
[18]
  Potency: inactive

## Cc1ccc(O)cc1
[1]
  Potency: inactive
[2]
  outcome: inactive
[3]
  outcome: inactive
[6]
  Potency: inactive
[7]
  Potency: inactive
[8]
  outcome: inactive
[9]
  Potency: inactive
[10]
  Potency: inactive
[11]
  Potency: inactive
[12]
  outcome: inactive
[20]
  max response: 8.24% (inactive) [middle of 4 runs]
[13]
  Potency: inactive
[14]
  Potency: inactive
[15]
  Potency: inactive
[17]
  Potency: inactive
[18]
  Potency: inactive

## NNC(=O)c1ccncc1
[1]
  Potency: inactive
[2]
  outcome: inactive
[3]
  outcome: inactive
[4]
  Potency: inactive
[5]; at 42.5 µM (top of the series)
  activity change, positive = activation: -2.18% (inactive) and 2.7% (inactive)
[5]; at 92.4 µM (top of the series)
  activity change, positive = activation: -1.91% (inactive)
[6]
  Potency: inactive
[7]
  Potency: inactive
[8]
  outcome: inactive
[9]
  Potency: inactive
[10]
  Potency: inactive
[11]
  Potency: inactive
[12]
  outcome: inactive
[20]
  max response: 1.61% (inactive) and 0.145% (inactive) and 4.04% (inactive)
[13]
  Potency: inactive
[14]
  Potency: inactive
[15]
  Potency: inactive
[16]
  Potency: inactive
[17]
  Potency: inactive
[18]
  Potency: inactive

## O=C(O)CCCCCCCC(=O)O
[1]
  Potency: inactive
[2]
  outcome: inactive
[3]
  outcome: inactive
[6]
  Potency: inactive
[7]
  Potency: inactive
[8]
  outcome: inactive
[9]
  Potency: inactive
[10]
  Potency: inactive
[11]
  Potency: inactive
[12]
  outcome: inactive
[13]
  Potency: inactive
[14]
  Potency: inactive
[15]
  Potency: inactive
[17]
  Potency: inactive
[18]
  Potency: inactive

## O=C(O)CS
[1]
  Potency: inactive
[2]
  outcome: inactive
[3]
  outcome: inactive
[6]
  Potency: inactive
[7]
  Potency: inactive
[8]
  outcome: inactive
[9]
  Potency: inactive
[10]
  Potency: inactive
[11]
  Potency: inactive
[12]
  outcome: inactive
[20]
  max response: 1.63% (inactive) and 9.97% (inactive) and 1.26% (inactive)
[13]
  Potency: inactive
[14]
  Potency: inactive
[15]
  Potency: inactive
[16]
  Potency: inactive
[17]
  Potency: inactive
[18]
  Potency: inactive
